# Test results taken from PubChem BioAssay (EPA / NIEHS).
# Where “and” joins values, the source holds several entries; their conditions need not be identical. Identical values can stand only once. Calls of active or inactive are those of the source. The calls were made as follows: active = hit-call score of the fitted dose curve at least 0.9, where 1 is the maximum; inactive = score below 0.9.
# Read-out: Matrix Metallopeptidase 9 (MMP9), MMP9 (gene 4318)
# Assay: BSK_KF3CT_MMP9: BioMAP Diversity Plus: KF3CT Assay for Matrix Metallopeptidase 9 (MMP9) Biomarker Activity (AID 2283074)
# Settings: primary human keratinocytes with fibroblasts; actives raise or lower the signal
# Protocol: BSK_KF3CT is a cell-based, multiplexed-readout assay that uses keratinocytes and foreskin fibroblasts, a human skin primary cell co-culture, with measurements taken at 24 hours after chemical dosing in a 96-well plate.BSK_KF3CT_MMP9 is an assay component measured in the BSK_KF3CT assay. It measures MMP-9 antibody related to regulation of gene expression using ELISA technology.Data from the assay component BSK_KF3CT_MMP9 was analyzed into 1 assay endpoint. This assay endpoint, BSK_KF3CT_MMP9, was analyzed with bidirectional fitting relative to DMSO as the negative control and baseline of activity. Using a type of binding reporter, gain or loss-of-signal activity can be used to understand changes in the signaling as they relate to the gene MMP9. Furthermore, this assay endpoint can be referred to as a primary readout, because this assay has produced multiple assay endpoints where this one serves a signaling function. To generalize the intended target to other relatable targets, this assay endpoint is annotated to the protease intended target family, where the subfamily is matrix metalloproteinase.
# The levels of cell surface (or secreted, indicated by the prefix "s") biomarker endpoints were measured by ELISA. Overt cytotoxicity to cells in confluent adherent cultures (all systems other than the BT system) was assessed by measuring total protein levels using sulforhodamine B (SRB) staining in parallel cultures at the time of biomarker measurements, indicated as SRB endpoints. For proliferation assays for adherent cell types, individual cell types are cultured at sub-confluence and relative cell numbers quantified by SRB staining at time points optimized for each system (48 h: 3C and CASM3C systems; 72 h: BT and HDF3CGF systems; 96 h: SAg system). SRB was performed by staining cells with 0.1% SRB after fixation with 10% TCA and reading wells at 560 nm.Viability and proliferation of PBMC (T cells) was quantified by Alamar Blue reduction for the SAg and BT systems. For PBMC viability (referred to as PBMC Cytotoxicity within the assay endpoint names), cells were plated (75,000/well in a 96-well plate) and then chemical samples added for 1 h before addition of activators, SEB and TSST-1 (20 ng/mL final concentration each). Cells were incubated for 90 h. Then, Alamar Blue (20 uL/well) (Invitrogen, Cat DAL1100) was added for 6 h, and the plates were read with a fluorescence microplate reader at 546/580 nm (excitation/emission). For PBMC proliferation, cells were plated and activated as above but incubated for only 16 h prior to addition of Alamar Blue. Plates were read after 6 h.
Compound,AC50,outcome
CCCCCCCCCCC1CO1 (configuration not stated),36.1 µM (active),
CN(C)c1ccc(C(c2ccccc2)c2ccc(N(C)C)cc2)cc1,13.6 µM (active),
COc1ccc(C(=O)c2ccccc2O)c(O)c1,,inactive
C1CN(CCOCCN2CCOCC2)CCO1,,inactive
CCCCCCCCCCCCCCCCCC[N+](C)(C)C,3.32 µM (active),
Cc1cc(-n2nc3ccc(Cl)cc3n2)c(O)c(C(C)(C)C)c1,,inactive
CN(C)CCC(c1ccc(Cl)cc1)c1ccccn1 (configuration not stated),,inactive
Cc1cccnc1,,inactive
CCC[Si](OC(C)=O)(OC(C)=O)OC(C)=O,,inactive
CCCCCCCCCC/C=C/C1CC(=O)OC1=O (configuration not stated),27.7 µM (active),
Oc1cccc2ccccc12,,inactive
CC[N+](CC)(CC(=O)Nc1c(C)cccc1C)Cc1ccccc1,,inactive
OC(C(F)(F)F)(C(F)(F)F)C(O)(C(F)(F)F)C(F)(F)F,43 µM (active) and 46.1 µM (active),
COc1ccccc1Oc1c(NS(=O)(=O)c2ccc(C(C)(C)C)cc2)nc(-c2ncccn2)nc1OCCO,,inactive
CCCCC(CC)COC(=O)C=Cc1ccc(OC)cc1 (configuration not stated),,inactive
CCCCCCC(O)CCCCCCCCCCC(=O)OC (configuration not stated),,inactive
COc1cc(CNC(=O)CCCC/C=C/C(C)C)ccc1O,,inactive
Sc1nc2ccccc2s1,,inactive
CN(C)Cc1cc(C(C)(C)C)c(O)c(C(C)(C)C)c1,,inactive
CC[N+](CC)(CC(=O)Nc1c(C)cccc1C)Cc1ccccc1 (tested in a mixture with another compound),,inactive
COC(=O)/C=C\C(=O)OC,,inactive
Cc1c(C(N)=O)cc([N+](=O)[O-])cc1[N+](=O)[O-],,inactive
O=[N+]([O-])c1cc(S(=O)(=O)Nc2ccccc2)ccc1Nc1ccccc1,31.5 µM (active) and 29.5 µM (active),
CC(C)CC(=O)CC(C)CC(C)C (configuration not stated),36.4 µM (active),
O=C(C(=O)c1ccccc1)c1ccccc1,,inactive
CCC(C)=NO,,inactive
CC(C)C1OCCN1CCOC(=O)NCCCCCCNC(=O)OCCN1CCOC1C(C)C (configuration not stated),,inactive
